In PubChem BioAssay (NCI):
About 83,000 compounds went through this panel and 20% of them were active in at least one assay; those are over-represented in the sample as a whole.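 96-well plates, one dose, 48 hours. Percent growth reported; active if below 10.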 Activity calls are given as the source filed them.

What was measured:
Test in all cases: NCI-60 one-dose screen, 48 h (100 = growth as untreated, 0 = no growth, -100 = all killed)
Conditions in all cases: 10 µM unless noted
NCI-H23 lung = test system: NCI-H23 lung
NCI-H226 lung = test system: NCI-H226 lung
NCI-H322M lung = test system: NCI-H322M lung
HOP-62 NSCLC = test system: HOP-62 NSCLC
NCI-H460 lung = test system: NCI-H460 lung
HOP-92 NSCLC = test system: HOP-92 NSCLC
NCI-H522 lung = test system: NCI-H522 lung
A549/ATCC NSCLC = test system: A549/ATCC NSCLC
786-0 renal = test system: 786-0 renal
COLO 205 colon = test system: COLO 205 colon

Measured: growth

NC(=S)n1c(=O)n(-c2cccc(C(F)(F)F)c2)c(=O)c2cc(-c3ccc(F)cc3F)ccc21
active: NCI-H23 lung -5.28% | NCI-H226 lung 9.53% | NCI-H322M lung 6.11% | HOP-62 NSCLC 1.42% | NCI-H460 lung 6.23% | HOP-92 NSCLC -29.9% | NCI-H522 lung -4.04% | A549/ATCC NSCLC 7.29%
inactive: 786-0 renal 11.4% | COLO 205 colon 37.5%

Cc1ccc2c(n1)C(=O)C(Cl)=C(Nc1cccc(C)c1C)C2=O
inactive: NCI-H226 lung 18.7% | NCI-H322M lung 16.9% | NCI-H460 lung 36.8% | A549/ATCC NSCLC 41.5% | 786-0 renal 21.9% | COLO 205 colon 87.7%
active: NCI-H23 lung -10.6% | HOP-62 NSCLC -0.0437% | HOP-92 NSCLC -1.44% | NCI-H522 lung -37.5%

Fc1ccc2nc(-c3cnn4cccnc34)sc2c1
inactive: NCI-H23 lung 93.3% | NCI-H226 lung 83.1% | NCI-H322M lung 67.5% | HOP-62 NSCLC 85.1% | NCI-H460 lung 88.2% | HOP-92 NSCLC 78.9% | NCI-H522 lung 93.5% | A549/ATCC NSCLC 81% | 786-0 renal 101% | COLO 205 colon 102%

C#CCN(C)CCCOc1ccc(NCc2ccc(C(=O)NO)cc2)cc1Cl
inactive: NCI-H23 lung 21.3% | NCI-H226 lung 46.6% | NCI-H322M lung 31.8% | HOP-62 NSCLC 24.8% | NCI-H460 lung 24.8% | NCI-H522 lung 13.7% | A549/ATCC NSCLC 20% | 786-0 renal 38.9%
active: HOP-92 NSCLC -5.78% | COLO 205 colon 3.71%

CC1=C(C)C(=O)C(Nc2ccc3c(c2)OCCO3)=C(Br)C1=O
inactive: NCI-H23 lung 85.2% | NCI-H226 lung 85.6% | NCI-H322M lung 102% | HOP-62 NSCLC 97.6% | NCI-H460 lung 102% | HOP-92 NSCLC 68.2% | NCI-H522 lung 96.9% | A549/ATCC NSCLC 107% | 786-0 renal 105% | COLO 205 colon 126%

O=C(CCCCCCN1CC(=O)N2[C@@H](c3ccc(Cl)s3)c3[nH]c4ccccc4c3C[C@H]2C1=O)NO
inactive: NCI-H23 lung 41.1% | NCI-H226 lung 68.6% | NCI-H322M lung 46% | HOP-62 NSCLC 61.5% | NCI-H460 lung 39.4% | HOP-92 NSCLC 34.6% | A549/ATCC NSCLC 73.4% | 786-0 renal 81.1% | COLO 205 colon 54%
active: NCI-H522 lung 3.19%

O=C(Nc1ccc(N=Cc2c(O)[nH]c3ccccc23)cc1)Nc1ccc(S(=O)(=O)Nc2ncccn2)cc1
inactive: NCI-H23 lung 27.1% | NCI-H226 lung 96.7% | NCI-H322M lung 114% | HOP-62 NSCLC 99% | NCI-H460 lung 104% | HOP-92 NSCLC 94.2% | NCI-H522 lung 95% | A549/ATCC NSCLC 101% | 786-0 renal 100% | COLO 205 colon 125%

CSc1ccc(C(=NNS(=O)(=O)c2ccc(C)cc2)c2ccc(Cl)cc2)cc1
inactive: NCI-H23 lung 94% | NCI-H226 lung 98% | NCI-H322M lung 92.7% | HOP-62 NSCLC 98.6% | NCI-H460 lung 104% | HOP-92 NSCLC 86.9% | NCI-H522 lung 94.4% | A549/ATCC NSCLC 99.6% | 786-0 renal 104% | COLO 205 colon 119%

CC1=C(C)C(=O)C(Nc2cccc(C)c2)=C(Br)C1=O
inactive: NCI-H23 lung 85.1% | NCI-H226 lung 92.2% | NCI-H322M lung 98.4% | HOP-62 NSCLC 90.7% | NCI-H460 lung 103% | NCI-H522 lung 94.6% | A549/ATCC NSCLC 101% | 786-0 renal 107% | COLO 205 colon 126%
active: HOP-92 NSCLC -35.5%

O=[N+]([O-])c1ccc(NC(=S)NNC(=S)Nc2ccc(Br)cc2)cc1
inactive: NCI-H23 lung 86.1% | NCI-H226 lung 97.3% | NCI-H322M lung 63.3% | HOP-62 NSCLC 94.9% | NCI-H460 lung 97.6% | HOP-92 NSCLC 99.9% | NCI-H522 lung 81.1% | A549/ATCC NSCLC 83.9% | 786-0 renal 99.2% | COLO 205 colon 112%

O=C(Nc1cccc(C(F)(F)F)c1)N1CCN(c2cc(-c3cn(-c4ccccc4)nc3-c3cccc(O)c3)ccn2)CC1
inactive: NCI-H23 lung 37.7% | NCI-H226 lung 30.3% | NCI-H322M lung 73.9% | HOP-62 NSCLC 91.3% | NCI-H460 lung 63.4% | HOP-92 NSCLC 35.7% | NCI-H522 lung 31% | A549/ATCC NSCLC 44.8% | 786-0 renal 54.6% | COLO 205 colon 60%

O=C(CSc1nc2ccccc2c(=O)n1CCc1ccccc1)Nc1ccc(S(=O)(=O)Nc2ccc(Cl)nn2)cc1
inactive: NCI-H23 lung 89.9% | NCI-H226 lung 88.1% | NCI-H322M lung 92.8% | HOP-62 NSCLC 95.8% | NCI-H460 lung 101% | HOP-92 NSCLC 79.7% | NCI-H522 lung 87.1% | A549/ATCC NSCLC 91.9% | 786-0 renal 102% | COLO 205 colon 101%

COc1ccc(/C=N/N=C(/c2ccccc2)c2ccc3nc(-c4ccc(Cl)cc4)[nH]c3c2)cc1
inactive: NCI-H23 lung 91.1% | NCI-H226 lung 77% | NCI-H322M lung 84.3% | HOP-62 NSCLC 99.3% | NCI-H460 lung 90% | HOP-92 NSCLC 106% | NCI-H522 lung 72.9% | A549/ATCC NSCLC 75.1% | 786-0 renal 76.9% | COLO 205 colon 72%

CC(=O)Nc1cc(N2CCOCC2)c2nc(NC(=O)c3[nH]c(C)c(Cl)c3Cl)sc2c1
inactive: NCI-H23 lung 77.2% | NCI-H226 lung 37.3% | NCI-H322M lung 92.1% | HOP-62 NSCLC 69.2% | NCI-H460 lung 64% | HOP-92 NSCLC 119% | NCI-H522 lung 71.8% | A549/ATCC NSCLC 71.9% | 786-0 renal 44.5% | COLO 205 colon 104%

COc1cc(C(C)=C(c2ccc(OCCN(C)C)cc2)c2ccc(OCCN(C)C)cc2)ccc1F
inactive: NCI-H23 lung 96.5% | NCI-H226 lung 92.9% | NCI-H322M lung 96.6% | HOP-62 NSCLC 97.2% | NCI-H460 lung 106% | HOP-92 NSCLC 73.4% | NCI-H522 lung 99.7% | A549/ATCC NSCLC 113% | 786-0 renal 94.3% | COLO 205 colon 104%

Cc1ccc2c(n1)C(=O)C(Cl)=C(Nc1cccc(C(=O)OC(C)(C)C)c1)C2=O
inactive: NCI-H23 lung 73.7% | NCI-H226 lung 82.8% | NCI-H322M lung 112% | HOP-62 NSCLC 108% | NCI-H460 lung 101% | HOP-92 NSCLC 88.8% | NCI-H522 lung 60.6% | A549/ATCC NSCLC 106% | 786-0 renal 99.8% | COLO 205 colon 119%

CN1CCN(c2ccc(Nc3nc(NCCCNS(=O)(=O)c4ccc(C(F)(F)F)cc4)c4sccc4n3)cc2)CC1
inactive: NCI-H226 lung 57.9%
active: NCI-H23 lung 2.34% | NCI-H322M lung -1.68% | HOP-62 NSCLC -49.1% | NCI-H460 lung -47.8% | HOP-92 NSCLC -55.9% | NCI-H522 lung -85.6% | A549/ATCC NSCLC -12.1% | 786-0 renal -82.2% | COLO 205 colon -76%

CN1CCN(c2ccc(Nc3nc(NCCNS(=O)(=O)c4ccccc4)c4sccc4n3)cc2)CC1
inactive: NCI-H23 lung 97.5% | NCI-H226 lung 94.2% | NCI-H322M lung 94.9% | HOP-62 NSCLC 98.7% | NCI-H460 lung 104% | HOP-92 NSCLC 57.3% | NCI-H522 lung 95% | A549/ATCC NSCLC 104% | 786-0 renal 99.2% | COLO 205 colon 110%

CCOP(=O)(OCC)OC[C@]12CCC(C)(C)C[C@H]1C1=CC[C@@H]3[C@@]4(C)CC[C@H](OP(=O)(OCC)OCC)C(C)(C)[C@@H]4CC[C@@]3(C)[C@]1(C)CC2
inactive: NCI-H23 lung 53.9% | NCI-H226 lung 66.1% | NCI-H322M lung 83.7% | HOP-62 NSCLC 82.9% | NCI-H460 lung 51.3% | HOP-92 NSCLC 27.9% | NCI-H522 lung 51.5% | A549/ATCC NSCLC 44.3% | 786-0 renal 66.3% | COLO 205 colon 66.6%

CN1CCN(Cc2ccc(NC(=O)c3cncc(C#Cc4cnc5ccc(NCCO)nn45)c3)cc2C(F)(F)F)CC1
active: NCI-H23 lung -40.2% | NCI-H226 lung -14% | NCI-H322M lung -15% | HOP-62 NSCLC -41.5% | NCI-H460 lung -78% | HOP-92 NSCLC -27.1% | NCI-H522 lung -75.8% | A549/ATCC NSCLC 1.34% | 786-0 renal -17.9% | COLO 205 colon -82.3%

CC(=C(c1ccc(OCCN(C)C)cc1)c1ccc(OCCN(C)C)cc1)c1ccc(Cl)cc1
inactive: NCI-H23 lung 29.5%
active: NCI-H226 lung -11.9% | NCI-H322M lung -3.42% | HOP-62 NSCLC -57.8% | NCI-H460 lung -71.9% | HOP-92 NSCLC -9.45% | NCI-H522 lung -64.5% | A549/ATCC NSCLC -65% | 786-0 renal -67.5% | COLO 205 colon -50%

C/C(=N/N)c1nnn(-c2ccc(Br)cc2)c1C
inactive: NCI-H23 lung 99.6% | NCI-H226 lung 91.5% | NCI-H322M lung 95.7% | HOP-62 NSCLC 93.7% | NCI-H460 lung 102% | HOP-92 NSCLC 93.4% | NCI-H522 lung 91.5% | A549/ATCC NSCLC 99.4% | 786-0 renal 103% | COLO 205 colon 115%

C#CCOc1ccc(/C=N/Nc2nc(-c3ccc(OC)cc3)cs2)cc1
inactive: NCI-H23 lung 68.9% | NCI-H226 lung 63.7% | NCI-H322M lung 95% | HOP-62 NSCLC 97.6% | NCI-H460 lung 77.3% | HOP-92 NSCLC 68.6% | NCI-H522 lung 70.1% | A549/ATCC NSCLC 77% | 786-0 renal 89.2% | COLO 205 colon 96.1%

CS(=O)(=O)c1nccc(-c2c(-c3cccc(OCc4ccc(Cl)c(C(F)(F)F)c4)c3)nc3sccn23)n1
inactive: NCI-H23 lung 39.4% | NCI-H226 lung 23.6% | NCI-H322M lung 86.1% | HOP-62 NSCLC 32% | NCI-H460 lung 55.6% | HOP-92 NSCLC 73.9% | NCI-H522 lung 80.1% | A549/ATCC NSCLC 106% | 786-0 renal 106% | COLO 205 colon 105%

C#C[C@]1(O)CC[C@H]2[C@@H]3CC=C4c5sc(N6CCN(C)CC6)nc5CC[C@]4(C)[C@H]3CC[C@@]21C
active: 786-0 renal -39.2%
inactive: NCI-H23 lung 57% | NCI-H226 lung 86.8% | NCI-H322M lung 77.4% | HOP-62 NSCLC 54.8% | NCI-H460 lung 49.2% | HOP-92 NSCLC 82.7% | NCI-H522 lung 28.1% | A549/ATCC NSCLC 54.7% | COLO 205 colon 66.5%

O=C(CCCCCCN1CC(=O)N2[C@@H](c3cccs3)c3[nH]c4ccccc4c3C[C@H]2C1=O)NO
inactive: NCI-H23 lung 94.1% | NCI-H226 lung 107% | NCI-H322M lung 79.8% | HOP-62 NSCLC 91.2% | NCI-H460 lung 77.2% | HOP-92 NSCLC 69% | NCI-H522 lung 44.7% | A549/ATCC NSCLC 98.9% | 786-0 renal 103% | COLO 205 colon 93.1%

CCCCCC[n+]1ccc(SCC(=O)n2ccc3ccccc32)c2ccccc21
inactive: NCI-H23 lung 63.8% | NCI-H226 lung 79.5% | NCI-H322M lung 94% | HOP-62 NSCLC 90.2% | NCI-H460 lung 99.5% | HOP-92 NSCLC 81.2% | NCI-H522 lung 73.5% | A549/ATCC NSCLC 101% | 786-0 renal 102% | COLO 205 colon 99.4%
